# About 83,000 compounds went through this panel and 20% of them were active in at least one assay; those are over-represented in the sample as a whole.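 Values shown are percent growth following 48 h exposure of cells in 96-well plates to a single concentration of compound; below 10 was considered active.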 Unmarked numbers belong to inactive results. Active and inactive are the calls of the source.
# System: HT29 colon
# Test: NCI-60 one-dose screen, 48 h (100 = growth as untreated, 0 = no growth, -100 = all killed)
# Conditions: 10 µM
row,Structure (SMILES),growth
1,Nc1ccccc1NC(=O)CCCCC(=O)Nc1ccc2c(c1)/C(=C/c1ccc[nH]1)C(=O)N2,67.2%
2,COc1cc(-c2cc(/C=C/C(=O)c3ccc(N)cc3)[nH]n2)cc(OC)c1OC,2.34% (active)
3,O=C(O)CC(Cl)C(Cl)CC(=O)O (configuration not stated),101%
4,Nc1nc(N)c(NC(=O)CNc2ccc(C(=O)O)cc2)c(N)n1,107%
5,COc1ccc(/C=C2/CN(CCC#N)C/C(=C\c3ccc(OC)cc3)C2=O)cc1,-37.6% (active)
6,CCCCCC(=O)c1ccc(OCCCN2CCN(C(=O)OCC)CC2)cc1,102%
7,O=C(Nc1ccc(Cl)c(Cl)c1)Nc1c(Oc2ccc(Cl)c(Cl)c2)ccc(Cl)c1S(=O)(=O)O,4.55% (active)
8,COc1cc(/C=C2\CCCC3=C2N=C2SC=NN2C3c2cc(OC)c(OC)c(OC)c2)cc(OC)c1OC (configuration not stated),3.26% (active)
9,CCC(=O)N1C/C(=C/c2ccc(OC)cc2)C(=O)/C(=C/c2ccc(OC)cc2)C1,-35.5% (active)
10,O=C(c1ccc(Cl)cc1Cl)N1CCOCC1,105%
11,O=C(CC(C(=O)c1ccccc1)N1CCOCC1)c1ccccc1 (configuration not stated),92.4%
12,COc1ccc2c(c1)O/C(=C\c1ccc([N+](=O)[O-])o1)C2=O,-33.1% (active)
13,COc1cc(Cl)cc(-c2nn(-c3cccc(NC(=O)Nc4cc(C(F)(F)F)cc(C(F)(F)F)c4)c3)cc2-c2ccncc2)c1,3.93% (active)
14,CCCCCCCCCCCCCCCCN(C(C)c1ccccc1)S(=O)(=O)c1ccc(OC)c(N)c1 (configuration not stated),100%
15,C#Cc1ccc(-n2c(/C=C/c3ccc4ccccc4c3)nc3ncccc3c2=O)cc1,0.964% (active)
16,CCN(CC)CCNC(=O)c1ccc(NC(C)=O)cc1,102%
17,COc1cc(C(=O)/C=C/c2cc(-c3cc(OC)c(OC)c(OC)c3)n[nH]2)cc(OC)c1OC,-47.5% (active)
18,COc1cc(C)ccc1C(=O)c1ccc(C)cc1OC,2.74% (active)
19,O=C(Nc1cccc(Br)c1)c1cc(=O)[nH]c2ccccc12,107%
20,N=C(N)c1ccc(-c2ccc(-c3cccs3)o2)cc1,-26.5% (active)
21,CC(=O)N1C/C(=C/c2ccc(Cl)cc2)C(=O)/C(=C/c2ccc(Cl)cc2)C1,-62.2% (active)
22,Cc1ccc(C(=O)Nc2cccc(F)c2)cc1NC(=O)C1(c2ncnc3[nH]ccc23)CC1,52.5%
23,COc1ccc(OC)c(NC(=O)c2sc3nc4c(cc3c2N)C(=O)CCC4)c1,106%

# System: SNB-75 CNS
# Test: as above
# Conditions: 10 µM
row,Structure (SMILES),growth
1,COc1cc(-c2nn3c(/C=C4/C(=O)Nc5ccccc54)c(-c4ccc(C)cc4)nc3s2)cc(OC)c1OC,18.3%
2,CCCCC/C=C/C(=O)CCc1ccc(O)c(OC)c1,63%
3,Cc1c(Cl)cccc1NC(=O)c1sc2nc3c(cc2c1N)C(=O)CCC3,27%
4,CSc1cc(SC)ncn1,94.2%
5,O=C(Nc1ccc(CN2CCc3nc4cc(O)c(O)cc4cc32)cc1)c1ccc(Cl)c(Cl)c1,89.2%
6,COc1ccc(-c2cc(/C=C/C(=O)c3cc(OC)c(OC)c(OC)c3)[nH]n2)cc1OC,17.8%
7,O=C1NC(=O)N(Cc2ccccc2)CC1Br (configuration not stated),91.4%
8,O=C(Nc1ccncc1)C(=O)c1cn(S(=O)(=O)c2cccc(Cl)c2)c2ccccc12,85.3%
9,CCOC(=O)C(=Cc1ccc(Br)cc1)C(=O)OCC,12.7%
10,COc1cc(-c2cc(/C=C3\C(=O)Nc4ccc(Cl)cc43)[nH]n2)cc(OC)c1OC,-5.13% (active)
11,CC(C)(C)NC/C(=C\c1ccccc1)C(=O)c1ccccc1,26.9%
12,Cc1cc(N(CCCNc2ccnc3cc(Cl)ccc23)Cc2cccs2)nc(Cl)n1,49.2%
13,Nc1nc(N)c2c(ccc3nccc32)[nH]1,79.2%
14,CCCC(F)C(=O)O (configuration not stated),99.2%
15,Cn1c(N)c(N=Nc2ccc(S(=O)(=O)Nc3nccs3)cc2)c(=O)n(C)c1=O,94.1%
16,COc1cc(-c2cc(/C=C/C(=O)c3ccc(Cl)c(Cl)c3)[nH]n2)cc(OC)c1OC,75.4%
17,Nc1ccccc1NC(=O)CCCCC(=O)Nc1ccc2c(c1)/C(=C/c1ccc[nH]1)C(=O)N2,16.9%
18,COc1cc(-c2cc(/C=C/C(=O)c3ccc(N)cc3)[nH]n2)cc(OC)c1OC,8.6% (active)
19,O=C(O)CC(Cl)C(Cl)CC(=O)O (configuration not stated),103%
20,Nc1nc(N)c(NC(=O)CNc2ccc(C(=O)O)cc2)c(N)n1,76%

row,Structure (SMILES),growth
1,COc1ccc(/C=C2/CN(CCC#N)C/C(=C\c3ccc(OC)cc3)C2=O)cc1,51.4%
2,CCCCCC(=O)c1ccc(OCCCN2CCN(C(=O)OCC)CC2)cc1,102%
3,O=C(Nc1ccc(Cl)c(Cl)c1)Nc1c(Oc2ccc(Cl)c(Cl)c2)ccc(Cl)c1S(=O)(=O)O,-11.6% (active)
4,COc1cc(/C=C2\CCCC3=C2N=C2SC=NN2C3c2cc(OC)c(OC)c(OC)c2)cc(OC)c1OC (configuration not stated),19.7%
5,CCC(=O)N1C/C(=C/c2ccc(OC)cc2)C(=O)/C(=C/c2ccc(OC)cc2)C1,52.9%
6,O=C(c1ccc(Cl)cc1Cl)N1CCOCC1,81.8%
7,O=C(CC(C(=O)c1ccccc1)N1CCOCC1)c1ccccc1 (configuration not stated),101%
8,COc1ccc2c(c1)O/C(=C\c1ccc([N+](=O)[O-])o1)C2=O,58.7%
9,COc1cc(Cl)cc(-c2nn(-c3cccc(NC(=O)Nc4cc(C(F)(F)F)cc(C(F)(F)F)c4)c3)cc2-c2ccncc2)c1,11.3%
10,CCCCCCCCCCCCCCCCN(C(C)c1ccccc1)S(=O)(=O)c1ccc(OC)c(N)c1 (configuration not stated),91.5%
11,C#Cc1ccc(-n2c(/C=C/c3ccc4ccccc4c3)nc3ncccc3c2=O)cc1,47.3%
12,CCN(CC)CCNC(=O)c1ccc(NC(C)=O)cc1,112%
13,COc1cc(C(=O)/C=C/c2cc(-c3cc(OC)c(OC)c(OC)c3)n[nH]2)cc(OC)c1OC,54.9%
14,COc1cc(C)ccc1C(=O)c1ccc(C)cc1OC,8.51% (active)
15,O=C(Nc1cccc(Br)c1)c1cc(=O)[nH]c2ccccc12,70.6%
16,N=C(N)c1ccc(-c2ccc(-c3cccs3)o2)cc1,40.6%
17,CC(=O)N1C/C(=C/c2ccc(Cl)cc2)C(=O)/C(=C/c2ccc(Cl)cc2)C1,30.1%
18,Cc1ccc(C(=O)Nc2cccc(F)c2)cc1NC(=O)C1(c2ncnc3[nH]ccc23)CC1,95.8%
19,COc1ccc(OC)c(NC(=O)c2sc3nc4c(cc3c2N)C(=O)CCC4)c1,87.2%

# — PubChem BioAssay (NCI)
